Mcl-1 Bim block = inhibitors of Bim peptide binding to Mcl-1, primary screen, biochemical, bead-based flow cytometry, multiplex. Bim peptide-Mcl-1 binding. AID 1009, 2008. inhibition, % at 10 µM. Induced myeloid leukemia cell differentiation protein Mcl-1 (Homo sapiens), Q07820. 190,000 compounds, 0.1% hits; in the data active = inhibition above about 40%
Target sequence (Q07820 whole entry, looked up): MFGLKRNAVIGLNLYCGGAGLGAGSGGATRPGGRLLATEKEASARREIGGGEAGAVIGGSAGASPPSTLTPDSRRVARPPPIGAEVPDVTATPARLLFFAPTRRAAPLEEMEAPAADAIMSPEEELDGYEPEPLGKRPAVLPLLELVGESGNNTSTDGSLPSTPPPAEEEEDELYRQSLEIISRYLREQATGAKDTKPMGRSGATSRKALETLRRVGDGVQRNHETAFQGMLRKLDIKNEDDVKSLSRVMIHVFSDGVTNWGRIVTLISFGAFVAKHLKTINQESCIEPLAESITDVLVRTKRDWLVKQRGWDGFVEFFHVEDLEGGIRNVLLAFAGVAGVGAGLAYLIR
Mcl1 Noxa PPI = Mcl-1/Noxa binding inhibitors, primary screen, biochemical, TR-FRET, 1536-well; TR-FRET Mcl-1/Noxa peptide binding, 2 h; 220,000 compounds, 1.5% hits; inhibition, % at 21.7 µM;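 active = compounds that cut the protein-peptide binding signal by more than 50% relative to plate controls in a single-dose test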;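 also: His-tagged Mcl-1 with rhodamine Noxa BH3 peptide and terbium anti-His antibody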
GLD-1 RNA inh = GLD-1/TGE RNA complex disruptors, primary screen, biochemical, fluorescence polarization | Female germline-specific tumor suppressor gld-1 (Caenorhabditis elegans), Q17339 | purified GLD-1 + fluorescein TGE RNA | inhibition, % at 5.96 µM | 320,000 compounds, 0.44% hits | AID 2280, 2010;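 active = percent inhibition above a per-plate cutoff, the plate mean of test compounds plus 3 SD, cut at about 30% in these data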
Bcl-xL primary = inhibitors of human Bcl-xL, primary screen, biochemical, fluorescence polarization, HTS; Bcl-2-like protein 1 (Homo sapiens), Q07817; GST-Bcl-xL / FITC-Bim BH3 peptide fluorescence polarization; inhibition, % at 10.9 µM; 320,000 compounds, 0.7% hits; AID 2129, 2009;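 active = inhibition above the mean of all tested compounds plus 3 SD, cutoff set per campaign, cut at about 30% in these data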;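 also: inhibitors lower millipolarization by displacing the labeled peptide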
Target sequence (Q07817 whole entry, looked up): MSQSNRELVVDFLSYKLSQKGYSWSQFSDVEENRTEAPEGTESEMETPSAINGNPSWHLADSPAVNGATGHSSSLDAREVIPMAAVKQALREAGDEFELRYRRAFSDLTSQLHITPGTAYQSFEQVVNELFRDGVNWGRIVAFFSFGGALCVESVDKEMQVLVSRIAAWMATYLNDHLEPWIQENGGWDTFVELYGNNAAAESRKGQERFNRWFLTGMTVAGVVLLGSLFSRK
MCL1 BIM primary = inhibitors of MCL1 binding to BIM-BH3, primary screen, biochemical, fluorescence polarization; Induced myeloid leukemia cell differentiation protein Mcl-1 (Homo sapiens), Q07820; GST-MCL1 / FITC-Bim-BH3 fluorescence polarization; inhibition, % at 10.9 µM; 320,000 compounds, 0.68% hits;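 active = inhibition above the mean inhibition of all tested compounds plus 3 SD, set per campaign, cut at about 40% in these data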;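 also: higher means more loss of mP so more displacement of Bim peptide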
Mcl1-Bid inh = Mcl-1/Bid binding inhibitors, primary screen, biochemical, TR-FRET, 1536-well | Induced myeloid leukemia cell differentiation protein Mcl-1 (Homo sapiens), Q07820 | TR-FRET Mcl-1/Bid-Dy647 peptide binding | inhibition, % at 21.7 µM | 220,000 compounds, 0.97% hits;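 active = compounds that cut the binding signal by more than half at the single screening dose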;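 also: His-tagged Mcl-1 with europium anti-His antibody binding Bid BH3 peptide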
Numbers stand for hits; i = inactive; nt = no result given. This is a sample that favours compounds with a hit; in the whole collection about 2.3% have one here.

SMILES | Mcl-1 Bim block | Mcl1 Noxa PPI | GLD-1 RNA inh | Bcl-xL primary | MCL1 BIM primary | Mcl1-Bid inh
COc1ccc(CN2CCN(Cc3csc(C(C)=O)c3)CC2CCO)c(C)c1C (stereo not given) | i | i | i | i | i | i
COC(=O)c1cccc(C23CC4(C2)[C@H](CN(Cc2cccnc2)[C@@H]4c2ccccc2)C3c2ccc(C(F)(F)F)cc2)c1 (stereo not given in full) | nt | i | i | i | i | i
CC(C)=CCc1c(O)ccc2c1OC(c1ccc(O)c(O)c1)CC2=O (stereo not given) | i | i | i | i | i | i
O=C(O)C1Nc2c(O)cccc2C2C=CCC12 (stereo not given) | i | 115.4 | i | 61.7 | 90.4 | 86.0
CC1CCN(C(=O)c2[nH]cnc2C(=O)Nc2nccs2)CC1 | nt | nt | i | i | i | nt
CCC(C)(C)n1nnnc1C(C(C)C)N(Cc1ccco1)Cc1cc2cc3c(cc2[nH]c1=O)OCO3 (stereo not given) | i | i | i | 45 | 46 | i
CN(CC(=O)Nc1cccc(C#N)c1)Cc1ccc(Cl)cc1 | i | i | i | i | i | 86.2
O=C(NCc1cccs1)c1cc(-c2ccncc2)nc2ccc(Br)cc12 | i | i | i | i | i | i
Cc1ccc(S(=O)(=O)Nc2ccc(N(C)C)cc2)cc1 | i | 73.4 | i | i | i | i
CC(=O)c1sc2nc(CSc3nncn3C)[nH]c(=O)c2c1C | i | i | i | i | i | 54
CCOC(=O)c1c(/N=C/c2ccc(O)cc2O)sc2c1CCC2 | i | i | 32.6 | i | i | i
COc1cc(OC)cc(C(=O)NCC(=O)NCC(c2ccco2)N2CCCCC2)c1 (stereo not given) | nt | nt | i | i | i | nt
N#Cc1c(NC(=O)c2ccncc2)sc2c1CCC2 | i | 69 | i | i | i | i
CCOC(=O)c1[nH]c(CO)c(C(=O)OCC)c1C | nt | i | i | i | i | i
CCOC(=O)C(Sc1nn(C)c(=S)s1)C(C)=O (stereo not given) | i | nt | i | i | i | i
CCc1ccc(OCCCOc2ccc(C=O)cc2)cc1 | i | i | i | i | i | i
Cc1nc(COc2ccccc2Cl)sc1-c1ccnc(N)n1 | nt | i | i | i | i | 55
COc1cc2[nH]c(=O)n(CCC(=O)N3CCN(Cc4ccccc4)CC3)c(=O)c2cc1OC | i | i | i | i | i | i
COc1ccc(C(O)(CC(C)C)C(CN2CCOCC2)c2ccccc2)cc1 (stereo not given) | nt | nt | i | 47 | i | nt
COc1ccc2c(c1)S/C(=C\C(=O)c1ccncc1)N2C | i | 65.9 | i | i | i | i
CCOC(=O)c1cc(-c2nnc(-c3ccc(Cl)cc3)o2)c(C)nc1C | 40 | i | i | i | i | i
COC(=O)c1ccc(COc2ccc(/C=N/Nc3cccc(C(=O)O)c3)cc2)cc1 | nt | i | i | i | i | i
Cc1ccc(CNC(=O)c2ccc(-n3cccc3)cc2)cc1 | i | 81 | nt | nt | nt | i
O=C(O)c1cccc(N2C(=O)/C(=C/c3ccc([N+](=O)[O-])cc3)C=C2c2ccccc2)c1 | i | 53 | i | i | i | i
Cc1cccc(C2C3=C(Nc4[nH]n(-c5ccccc5)c(=O)c42)c2ccccc2C3=O)c1 (stereo not given) | i | 65.2 | nt | nt | nt | i
SMILES | Mcl-1 Bim block | Mcl1 Noxa PPI | GLD-1 RNA inh | Bcl-xL primary | MCL1 BIM primary | Mcl1-Bid inh
COc1cc2[nH]c3c(N4CCN(c5ccccn5)CC4)ncnc3c2cc1OC | i | 63.6 | i | i | i | i
CCCC(=O)Nc1ccc2oc(-c3cccnc3)nc2c1 | i | i | i | i | i | 85.8
COc1cc(/C=C/[N+](=O)[O-])ccc1OCc1cccc(C(=O)O)c1 | i | 59.8 | nt | nt | nt | i
Fc1ccccc1-c1nc2ccccc2[nH]1 | i | i | i | i | i | i
CCOc1cc(C=O)ccc1OS(=O)(=O)c1ccc(NC(C)=O)cc1 | i | i | i | i | i | 52
COc1ccc2o/c(=N\O)c(C(=O)Nc3ccccc3OC)cc2c1 | i | 60 | i | i | i | i
COc1ccc(CCNC(=O)c2ccc3nc(-c4ccco4)c(-c4ccco4)nc3c2)cc1OC | i | 99.3 | i | i | i | i
Cc1cc(C)nc(NS(=O)(=O)c2ccc(NC(=O)c3cc4c(=O)n5cccc(C)c5nc4n3C)cc2)n1 | nt | nt | i | 30 | i | nt
N#CC1(NC(=O)CN2C(=O)NC(Cc3c[nH]c4ccccc34)C2=O)CCCCC1 (stereo not given) | nt | nt | i | nt | nt | nt
COc1ccc(C(=O)/C=C/C(=O)N(CC(=O)NCCC(C)C)Cc2cccs2)c(O)c1 | i | 66 | nt | nt | nt | i
CSc1cccc(NC(=O)CN(C)S(=O)(=O)c2ccccc2)c1 | i | i | i | i | i | 72
O=C(O)CCC(=O)NCc1c(Cl)cccc1Sc1ccc(Cl)cc1 | nt | i | i | i | i | i
CCOC(=O)c1cc2c(=O)n3cccc(C)c3nc2n(CCCOC)c1=NC(=O)c1cccnc1 | i | i | i | i | i | i
N/C(=N\OC(=O)CCn1cccc(C(F)(F)F)c1=O)c1ccc(Cl)cc1 | nt | i | i | i | i | i
CN(C)S(=O)(=O)c1ccc(N2CCCC2)c(C(=O)NCC2CCCO2)c1 (stereo not given) | nt | nt | i | i | i | nt
COc1ccc2c(c1)cc(C(=O)N[C@@H](Cc1ccccc1)C(=O)N[C@@H](C)C(=O)O)n2C | nt | nt | i | i | i | nt
CCOC(=O)c1c(NC(=O)c2ccncc2)sc(C)c1C | i | i | i | i | i | i
CCCCN1CC(=O)N2[C@H]3c4ccc(OC)cc4OC[C@@H]3[C@H](c3ccccc3)[C@]2(C)C1=O | nt | nt | i | i | i | nt
COc1ccc(C(C)=O)cc1CC(=O)Nc1cccc(S(=O)(=O)N2CCOCC2)c1 | nt | nt | i | i | i | nt
CS(=O)(=O)c1nsc2nc(=O)c(/C=C3\C=Nc4ccccc43)c(N)n12 | i | i | i | i | i | i
Cc1cccc([C@@H]2[C@@H]3C(=O)N(Cc4ccccc4)C(=O)[C@@H]3[C@]3(CC(C)C)C(=O)N(c4cccc(F)c4)C(=O)N23)c1 | nt | nt | i | i | i | nt
Oc1ccc(/C=N/NC(=S)Nc2cccnc2)c(O)c1O | nt | 102 | nt | nt | nt | i
Cc1ccc(C(=O)NCC(=O)OC(C)C(=O)Nc2ccc(N(C)C)cc2)s1 (stereo not given) | i | i | i | i | i | i
COc1ccc2cc3cc(C(=O)NCc4ccco4)oc3nc2c1 | i | i | i | i | i | i
CCOc1ccc(C(=O)N/N=C/c2ccc(-c3ccc(S(=O)(=O)Nc4ncccn4)cc3)o2)cc1 | i | i | i | i | i | i
CCOc1cc(S(=O)(=O)n2nc(C)cc2C)ccc1Br | i | i | i | i | i | i
COC(=O)NNC(=O)c1ccc(C)c(Br)c1 | i | i | i | i | i | i
CCn1cc(/C=C(\NC(=O)c2ccccc2F)C(=O)NCCN2CCOCC2)c2ccccc21 | nt | nt | i | i | i | nt

Compound activity (PubChem BioAssay)
